Counter-ions that a name gives are not always drawn. Among all 1,800 compounds or so, about 50 (3%) showed activity. Many of the other results were omitted from the sample, so actives are more common in it than they were. Values without a mark were called inactive.
test system: mouse p16Ink4a+/- lung fibroblasts (INKBRITE, bleomycin-injured); assay: percentage of GFP+ (p16Ink4a+) fibroblasts among all cells in well; higher = less depletion of p16Ink4a+ cells, active = 20 or less; settings: 1 µM; 3 days

Compound | percentage of GFP+
CC(C)C[C@H](NC(=O)CNC(=O)c1cc(Cl)ccc1Cl)B(O)O [Ixazomib] | 4.65% (active)
O=C1CCc2cc(OCCCCc3nnnn3C3CCCCC3)ccc2N1 [Cilostazol] | 45.1%
COc1ccc2cccc(CCNC(C)=O)c2c1 [Agomelatine] | 39.1%
CCCN1CCCC[C@H]1C(=O)Nc1c(C)cccc1C [Ropivacaine, Ropivacaine Hydrochloride] | 46%
C#Cc1cccc(Nc2ncnc3cc(OCCOC)c(OCCOC)cc23)c1 [Erlotinib] | 7.35% (active)
CCC(CC)CC1(C(=O)Nc2ccccc2SC(=O)C(C)C)CCCCC1 [Dalcetrapib] | 37.6%
CCc1c(Cl)c(O)c(Cl)c(O)c1C(=O)O[C@H]1[C@H](O)[C@H](OC)[C@H](OC/C2=C\C=C\C[C@H](O)/C(C)=C\[C@H](CC)[C@@H](O[C@@H]3OC(C)(C)[C@@H](OC(=O)C(C)C)[C@H](O)[C@@H]3O)/C(C)=C\C(C)=C/C[C@@H]([C@@H](C)O)OC2=O)O[C@@H]1C [Fidaxomicin] | 50.9%
N=C(N)N/N=C/c1c(Cl)cccc1Cl [Guanabenz] | 49.3%
CC(C)(OCc1nn(Cc2ccccc2)c2ccccc12)C(=O)O [Bindarit] | 45.3%
CCCCN(Cc1ccc(C(=O)NO)cc1)C(=O)Nc1ccccc1 [Nexturastat A] | 47.5%
CC(=O)Nc1ccc(C(=O)Nc2ccccc2N)cc1 [Tacedinaline] | 34.9%
Cc1ccc(=O)n(-c2ccccc2)c1 [Pirfenidone] | 46%
CC(C)c1nc(N(C)S(C)(=O)=O)nc(-c2ccc(F)cc2)c1/C=C/[C@@H](O)C[C@@H](O)CC(=O)O [Rosuvastatin, Rosuvastatin Calcium] | 41.7%
CCCCCCCCCCCC1=C(O)C(O)=CC(=O)C1=O [Embelin] | 51.4%
COc1cc(Nc2nc3ccccc3nc2NS(=O)(=O)c2ccc(NC(=O)c3ccc(C)c(OC)c3)cc2)cc(OC)c1 | 37.4%
O=C(O)c1cc(N=Nc2ccc(O)c(C(=O)O)c2)ccc1O [Olsalazine] | 43.3%
Cc1ccc([N+](=O)[O-])cc1S(=O)(=O)N(C)/N=C/c1cnc2ccc(Br)cn12 | 3.79% (active)
OC1(c2ccc(Cl)c(C(F)(F)F)c2)CCN(CCCC(c2ccc(F)cc2)c2ccc(F)cc2)CC1 [Penfluridol] | 55.9%
CO/N=C(/C(=O)N[C@H]1C(=O)N2C(C(=O)O)=C(Cn3ccc(=N)n3CCO)CS[C@H]12)c1csc(N)n1 [Cefoselis Sulfate] | 17.3% (active)
C[C@@]1(c2cc(-c3cncnc3)c(F)cc2F)CCSC(N)=N1 | 36.4%
CCN(CC)CCCC(C)Nc1c2ccc(Cl)cc2nc2ccc(OC)cc12 (stereo unspecified) [Quinacrine] | 46.6%

Compound | percentage of GFP+
O=S(=O)(c1cccc2cnccc12)N1CCCNCC1 [Fasudil Hydrochloride] | 48.7%
CC(/C=C/C(=O)NO)=C\[C@@H](C)C(=O)c1ccc(N(C)C)cc1 [Trichostatin A] | 10.8% (active)
O=C(NC1CCOCC1)c1ccc(-c2cc(-c3c[nH]nc3-c3ccccn3)ccn2)cc1 | 40.4%
CC(C)Cc1ccc(C(C)C(=O)O)cc1 (racemic) | 48.8%
C[C@H](NC(=O)/C(C#N)=C/c1cccc(Br)n1)c1ccccc1 | 43%
C[C@H](N[C@@H](CCc1ccccc1)C(=O)O)C(=O)N1CCC[C@H]1C(=O)O [Enalaprilat] | 36.7%
Cc1[nH]c2ccccc2c1CCNC(=O)c1cccs1 [N-[2-(2-methyl-1H-indol-3-yl)ethyl]thiophene-2-carboxamide] | 39.3%
O=C(O)c1ccc2c(c1)nc(Nc1cccc(Cl)c1)c1ccncc12 [Silmitasertib] | 43.8%
COc1ccc(-c2ccc3c(N4CCOCC4)nc(N4C[C@@H](C)O[C@@H](C)C4)nc3n2)cc1CO | 23.7%
COc1cc(NC(=O)c2ccc(-c3ccc(Cl)cc3)o2)cc(OC)c1 | 52%
COc1ccc([C@@H]2CC(=O)c3c(O)cc(O)cc3O2)cc1O [Hesperetin] | 47.8%
COc1cccc2c1C(=O)c1c(O)c3c(c(O)c1C2=O)C[C@@](O)(C(=O)CO)C[C@@H]3O[C@H]1C[C@H](N)[C@H](O)[C@H](C)O1 [Doxorubicin] | 25.2%
CC(C)(C)c1cnc(CSc2cnc(NC(=O)C3CCNCC3)s2)o1 | 28.7%
Cc1nc(-c2ccc(OCC(C)C)c(C#N)c2)sc1C(=O)O [Febuxostat] | 42.1%
CC(C)(F)C[C@H](N[C@@H](c1ccc(-c2ccc(S(C)(=O)=O)cc2)cc1)C(F)(F)F)C(=O)NC1(C#N)CC1 [Odanacatib] | 44.3%
Clc1cccc(Cl)c1NC1=NCCN1 [Clonidine] | 51.5%
CCCC(C)NC(=O)c1ccc(Cl)c(Cl)c1 (stereo unspecified) | 45.8%
CNC(=O)c1cc(Oc2ccc(NC(=O)Nc3cc(C(C)(C)C)nn3-c3ccc4ncccc4c3)c(F)c2)ccn1 [Rebastinib] | 39.9%
Nc1ccn([C@@H]2O[C@H](CO)[C@@H](O)C2(F)F)c(=O)n1 [Gemcitabine] | 17.1% (active)
COC(=O)C1=C(C)N=C(C)/C(=C(/O)OC)C1c1ccccc1[N+](=O)[O-] (stereo unspecified) [Nifedipine] | 34.3%
